# Measured values: ChEMBL document CHEMBL2218924, “A broad activity screen in support of a chemogenomic map for kinase signalling research and drug discovery” (Biochem J, 2013)
# Experiments:
# [1] = target: T1, Ephrin type-A receptor 3 (Homo sapiens) (UniProt P29320); conditions: at 10 µM
# T1 sequence (whole entry): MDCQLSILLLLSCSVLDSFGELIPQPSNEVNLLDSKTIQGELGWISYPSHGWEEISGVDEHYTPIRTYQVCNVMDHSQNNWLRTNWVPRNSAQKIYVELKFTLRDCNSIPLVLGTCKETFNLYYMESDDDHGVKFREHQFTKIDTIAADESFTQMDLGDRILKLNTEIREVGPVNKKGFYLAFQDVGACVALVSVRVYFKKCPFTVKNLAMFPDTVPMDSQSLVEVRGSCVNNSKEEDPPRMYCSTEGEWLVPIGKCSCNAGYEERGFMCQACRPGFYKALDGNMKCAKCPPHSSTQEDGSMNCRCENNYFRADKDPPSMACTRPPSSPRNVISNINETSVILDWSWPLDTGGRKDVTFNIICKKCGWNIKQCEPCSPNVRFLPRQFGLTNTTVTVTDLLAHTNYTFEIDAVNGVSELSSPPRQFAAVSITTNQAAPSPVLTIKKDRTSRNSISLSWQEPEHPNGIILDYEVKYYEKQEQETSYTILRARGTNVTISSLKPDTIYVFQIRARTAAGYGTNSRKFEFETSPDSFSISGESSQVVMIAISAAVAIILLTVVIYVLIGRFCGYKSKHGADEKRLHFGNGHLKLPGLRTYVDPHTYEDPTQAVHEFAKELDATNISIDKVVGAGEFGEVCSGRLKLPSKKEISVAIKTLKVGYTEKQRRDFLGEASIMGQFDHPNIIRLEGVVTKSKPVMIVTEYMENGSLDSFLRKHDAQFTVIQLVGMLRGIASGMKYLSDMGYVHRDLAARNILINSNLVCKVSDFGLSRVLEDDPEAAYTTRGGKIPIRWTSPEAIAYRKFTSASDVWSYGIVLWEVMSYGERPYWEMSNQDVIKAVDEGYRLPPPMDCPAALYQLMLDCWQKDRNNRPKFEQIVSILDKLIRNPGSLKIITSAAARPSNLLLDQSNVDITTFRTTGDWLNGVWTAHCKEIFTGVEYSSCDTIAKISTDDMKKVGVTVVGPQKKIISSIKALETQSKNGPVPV
# [2] = target: Ephrin type-A receptor 4 (Homo sapiens) (UniProt P54764); conditions: at 1 µM
# Sequence of Ephrin type-A receptor 4 (Homo sapiens) (P54764 whole entry): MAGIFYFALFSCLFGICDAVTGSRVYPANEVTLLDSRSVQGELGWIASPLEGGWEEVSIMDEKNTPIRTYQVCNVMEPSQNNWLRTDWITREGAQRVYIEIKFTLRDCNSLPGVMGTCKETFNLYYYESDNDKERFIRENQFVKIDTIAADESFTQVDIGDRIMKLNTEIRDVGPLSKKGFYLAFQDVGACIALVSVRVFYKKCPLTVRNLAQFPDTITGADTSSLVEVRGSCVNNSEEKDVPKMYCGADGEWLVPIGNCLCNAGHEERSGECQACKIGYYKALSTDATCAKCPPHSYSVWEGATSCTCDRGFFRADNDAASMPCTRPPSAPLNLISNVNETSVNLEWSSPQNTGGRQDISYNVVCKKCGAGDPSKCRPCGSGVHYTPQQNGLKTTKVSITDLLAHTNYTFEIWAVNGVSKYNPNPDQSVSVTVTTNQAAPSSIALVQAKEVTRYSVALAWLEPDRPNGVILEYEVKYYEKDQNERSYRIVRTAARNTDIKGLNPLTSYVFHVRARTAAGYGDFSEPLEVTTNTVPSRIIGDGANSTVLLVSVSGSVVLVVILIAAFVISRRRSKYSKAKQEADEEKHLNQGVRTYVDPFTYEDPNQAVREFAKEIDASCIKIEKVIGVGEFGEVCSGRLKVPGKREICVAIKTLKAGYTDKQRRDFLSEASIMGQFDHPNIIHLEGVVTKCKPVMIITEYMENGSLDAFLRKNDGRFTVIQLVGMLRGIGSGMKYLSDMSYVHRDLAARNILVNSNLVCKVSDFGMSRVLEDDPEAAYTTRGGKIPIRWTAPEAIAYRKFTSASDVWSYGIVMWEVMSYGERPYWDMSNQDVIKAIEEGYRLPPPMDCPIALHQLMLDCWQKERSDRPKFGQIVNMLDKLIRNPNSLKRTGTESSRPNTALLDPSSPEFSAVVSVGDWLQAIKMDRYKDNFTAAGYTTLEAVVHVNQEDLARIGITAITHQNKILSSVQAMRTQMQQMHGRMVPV
# [3] = target: Ephrin type-A receptor 4 (Homo sapiens) (UniProt P54764); conditions: at 10 µM
# [4] = target: Ephrin type-A receptor 5 (Homo sapiens) (UniProt P54756); conditions: at 1 µM
# Sequence of Ephrin type-A receptor 5 (Homo sapiens) (P54756 whole entry): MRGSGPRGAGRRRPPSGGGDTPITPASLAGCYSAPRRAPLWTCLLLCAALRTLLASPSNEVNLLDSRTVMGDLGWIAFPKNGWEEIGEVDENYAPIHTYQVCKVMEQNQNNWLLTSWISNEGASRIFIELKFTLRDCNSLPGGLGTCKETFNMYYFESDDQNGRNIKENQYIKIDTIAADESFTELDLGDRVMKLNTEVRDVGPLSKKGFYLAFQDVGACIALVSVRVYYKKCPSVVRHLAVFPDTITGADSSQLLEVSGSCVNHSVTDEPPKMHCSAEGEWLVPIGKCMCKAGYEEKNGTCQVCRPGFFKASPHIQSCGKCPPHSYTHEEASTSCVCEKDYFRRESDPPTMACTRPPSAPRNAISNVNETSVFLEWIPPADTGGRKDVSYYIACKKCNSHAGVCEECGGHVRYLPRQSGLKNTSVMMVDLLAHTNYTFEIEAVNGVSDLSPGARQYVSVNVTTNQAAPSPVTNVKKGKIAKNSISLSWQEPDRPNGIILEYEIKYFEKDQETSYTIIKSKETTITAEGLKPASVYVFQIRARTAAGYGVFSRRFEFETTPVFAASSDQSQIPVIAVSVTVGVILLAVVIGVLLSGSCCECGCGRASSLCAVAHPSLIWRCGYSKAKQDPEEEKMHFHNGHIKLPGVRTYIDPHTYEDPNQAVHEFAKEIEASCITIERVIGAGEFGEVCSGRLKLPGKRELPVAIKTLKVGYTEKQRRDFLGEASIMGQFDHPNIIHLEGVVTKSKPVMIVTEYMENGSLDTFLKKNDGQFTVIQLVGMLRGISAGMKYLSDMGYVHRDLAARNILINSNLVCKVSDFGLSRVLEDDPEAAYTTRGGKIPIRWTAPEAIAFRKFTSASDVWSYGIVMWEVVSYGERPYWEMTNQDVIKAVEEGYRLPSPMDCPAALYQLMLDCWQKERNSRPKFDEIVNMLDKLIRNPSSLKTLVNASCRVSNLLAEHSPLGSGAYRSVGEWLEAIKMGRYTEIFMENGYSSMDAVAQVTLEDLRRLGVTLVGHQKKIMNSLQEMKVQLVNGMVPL
# [5] = target: Ephrin type-A receptor 5 (Homo sapiens) (UniProt P54756); conditions: at 10 µM
# [6] = target: Ephrin type-A receptor 7 (Homo sapiens) (UniProt Q15375); conditions: at 1 µM
# Sequence of Ephrin type-A receptor 7 (Homo sapiens) (Q15375 28-998 limits assumed): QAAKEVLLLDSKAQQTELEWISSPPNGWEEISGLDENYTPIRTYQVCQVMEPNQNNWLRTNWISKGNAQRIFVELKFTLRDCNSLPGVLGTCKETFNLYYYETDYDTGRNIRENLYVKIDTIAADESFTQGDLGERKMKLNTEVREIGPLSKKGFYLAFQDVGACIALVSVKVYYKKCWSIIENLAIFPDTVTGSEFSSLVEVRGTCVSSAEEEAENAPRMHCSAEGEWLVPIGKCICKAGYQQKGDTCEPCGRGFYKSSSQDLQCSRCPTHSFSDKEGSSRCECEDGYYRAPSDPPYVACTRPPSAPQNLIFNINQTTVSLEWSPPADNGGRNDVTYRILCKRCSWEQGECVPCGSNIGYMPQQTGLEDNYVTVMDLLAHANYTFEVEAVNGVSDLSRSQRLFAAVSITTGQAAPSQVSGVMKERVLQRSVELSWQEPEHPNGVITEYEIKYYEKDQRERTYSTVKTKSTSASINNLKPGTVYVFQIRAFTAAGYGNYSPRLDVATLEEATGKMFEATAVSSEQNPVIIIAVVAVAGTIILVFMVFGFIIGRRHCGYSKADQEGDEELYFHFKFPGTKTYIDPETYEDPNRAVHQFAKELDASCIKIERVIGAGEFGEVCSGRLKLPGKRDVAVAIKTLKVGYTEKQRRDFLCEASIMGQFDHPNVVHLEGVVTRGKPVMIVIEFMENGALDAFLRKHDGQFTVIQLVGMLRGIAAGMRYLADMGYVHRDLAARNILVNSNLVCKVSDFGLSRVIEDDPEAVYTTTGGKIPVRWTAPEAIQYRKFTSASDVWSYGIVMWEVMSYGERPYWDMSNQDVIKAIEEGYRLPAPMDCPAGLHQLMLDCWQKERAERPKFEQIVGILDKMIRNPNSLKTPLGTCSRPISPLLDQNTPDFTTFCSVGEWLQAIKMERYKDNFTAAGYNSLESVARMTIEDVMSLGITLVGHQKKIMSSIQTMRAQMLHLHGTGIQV
# [7] = target: Ephrin type-A receptor 7 (Homo sapiens) (UniProt Q15375); conditions: at 10 µM
# [8] = target: T2, Ephrin type-A receptor 8 (Homo sapiens) (UniProt P29322); conditions: at 1 µM
# T2 sequence (whole entry): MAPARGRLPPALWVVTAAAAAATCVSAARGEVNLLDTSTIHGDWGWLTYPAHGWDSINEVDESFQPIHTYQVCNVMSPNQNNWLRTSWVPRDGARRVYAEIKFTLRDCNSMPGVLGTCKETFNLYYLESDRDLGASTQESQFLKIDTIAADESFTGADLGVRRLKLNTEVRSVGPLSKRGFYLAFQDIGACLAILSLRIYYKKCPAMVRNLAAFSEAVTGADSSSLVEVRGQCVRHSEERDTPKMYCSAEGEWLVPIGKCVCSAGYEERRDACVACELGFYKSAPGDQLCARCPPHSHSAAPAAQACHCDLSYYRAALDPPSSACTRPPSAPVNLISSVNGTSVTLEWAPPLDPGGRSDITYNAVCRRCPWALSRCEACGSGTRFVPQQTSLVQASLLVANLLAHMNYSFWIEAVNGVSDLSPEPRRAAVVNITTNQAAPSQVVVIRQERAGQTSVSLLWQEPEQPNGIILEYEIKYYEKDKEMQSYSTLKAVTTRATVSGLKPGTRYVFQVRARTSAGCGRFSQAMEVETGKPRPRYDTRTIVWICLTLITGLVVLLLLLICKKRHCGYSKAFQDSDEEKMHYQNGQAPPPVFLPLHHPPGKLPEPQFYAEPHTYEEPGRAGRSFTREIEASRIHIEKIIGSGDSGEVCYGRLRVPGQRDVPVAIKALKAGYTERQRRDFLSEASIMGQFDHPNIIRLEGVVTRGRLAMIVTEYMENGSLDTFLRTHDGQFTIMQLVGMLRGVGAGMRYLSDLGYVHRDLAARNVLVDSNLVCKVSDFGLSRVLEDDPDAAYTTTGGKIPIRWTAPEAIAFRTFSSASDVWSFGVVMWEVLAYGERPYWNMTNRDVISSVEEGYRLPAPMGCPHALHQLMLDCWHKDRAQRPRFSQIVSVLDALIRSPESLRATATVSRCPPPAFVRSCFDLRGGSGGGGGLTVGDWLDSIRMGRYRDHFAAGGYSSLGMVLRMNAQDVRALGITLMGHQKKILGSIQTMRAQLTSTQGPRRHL
# [9] = target: T2, Ephrin type-A receptor 8 (Homo sapiens); conditions: at 10 µM
# [10] = target: T3, Ephrin type-B receptor 1 (Homo sapiens) (UniProt P54762); conditions: at 1 µM
# T3 sequence (whole entry): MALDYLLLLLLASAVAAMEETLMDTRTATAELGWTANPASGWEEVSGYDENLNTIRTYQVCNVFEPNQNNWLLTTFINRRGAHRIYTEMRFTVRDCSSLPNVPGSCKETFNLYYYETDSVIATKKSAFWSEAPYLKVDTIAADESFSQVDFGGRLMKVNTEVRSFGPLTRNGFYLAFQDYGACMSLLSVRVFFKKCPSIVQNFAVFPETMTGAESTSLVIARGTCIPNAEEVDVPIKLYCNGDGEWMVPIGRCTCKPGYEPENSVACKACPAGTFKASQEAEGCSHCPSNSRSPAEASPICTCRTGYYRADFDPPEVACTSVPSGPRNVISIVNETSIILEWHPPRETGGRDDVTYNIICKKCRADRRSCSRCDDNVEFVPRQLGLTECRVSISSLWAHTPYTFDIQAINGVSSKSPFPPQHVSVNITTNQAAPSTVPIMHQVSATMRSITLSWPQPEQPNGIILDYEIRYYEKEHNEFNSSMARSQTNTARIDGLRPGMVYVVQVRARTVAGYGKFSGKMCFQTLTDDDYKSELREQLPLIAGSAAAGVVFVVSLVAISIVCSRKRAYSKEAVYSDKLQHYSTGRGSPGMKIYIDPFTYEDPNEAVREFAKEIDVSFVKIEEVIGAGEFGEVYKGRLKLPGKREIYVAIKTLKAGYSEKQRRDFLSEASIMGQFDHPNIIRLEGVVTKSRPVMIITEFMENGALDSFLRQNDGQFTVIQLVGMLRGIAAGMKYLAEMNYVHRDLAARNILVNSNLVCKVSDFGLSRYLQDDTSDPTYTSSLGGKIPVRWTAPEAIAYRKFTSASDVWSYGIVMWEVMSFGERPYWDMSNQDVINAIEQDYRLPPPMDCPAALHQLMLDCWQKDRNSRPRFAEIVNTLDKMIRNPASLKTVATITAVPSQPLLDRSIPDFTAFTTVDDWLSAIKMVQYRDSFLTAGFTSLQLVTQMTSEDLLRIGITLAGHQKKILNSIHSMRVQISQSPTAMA
compound,measurement,setting,value
O=C(Nc1cccc(Nc2cc(Nc3cccc(C(F)(F)F)c3)ncn2)c1)C1CC1,residual activity,[1],114%
same,residual activity,[2],113%
same,residual activity,[3],103%
same,residual activity,[4],98%
same,residual activity,[5],87%
same,residual activity,[6],95%
same,residual activity,[7],86%
same,residual activity,[8],98%
same,residual activity,[9],90%
same,residual activity,[10],98%
